Activity calls are given as the source filed them. The call rests on the fitted dose curve; in most records, active means well fitted inhibition curve with a large enough effect; inconclusive means small, poorly fitted or top-dose-only effect; inactive means no such curve, though single readings can be large or run the other way.
Target: Single-stranded DNA cytosine deaminase (Homo sapiens) (UniProt Q9GZX7)
Assay: Validation qHTS assay for inhibitors of Activation Induced Cytidine Deaminase (AID): AID signal (AID 1347429)
Settings: Recombinant AID, FRET ssDNA deamination with UDG, fluorescence; series mostly up to 115 µM; activity change, negative = inhibition: at the top concentration
Text: Assay Provider (PI) Patricia Gearhart Ph.D. National Institute on Aging National Institute of Health (NIH), Bethesda, MD Assay Provider (PI) Rahul Kohli Ph.D. Perelman School of Medicine University of Pennsylvania, Philadelphia, PA Activation-Induced Deaminase (AID) is a cytosine deaminase which converts cytosine into uracil within stretches of ssDNA. The presence of uracil in DNA initiates a cascade of mutagenic DNA repair to introduce point mutations and DNA double strand breaks. Specific targeting of AID to the immunoglobulin heavy chain loci (Igh) promotes mutagenesis in the antibody variable region for somatic hypermutation (SHM) or switch regions leading to class switch recombination (CSR). However, AID also plays a role in accumulating unnecessary mutations across the genome. Mis-targeting of AID results in the initiation of tumor development and leads to greater drug resistance among cancer cells when continually expressed. To identify an AID inhibitor, a small molecule library will be screened in collaboration with NCATS core facility at NIH. To confirm biological function, inhibitors will be examined in an in vitro murine B-cell activation assay and subsequent secondary validation screens. Top molecules will be further screened to identify inhibitory efficacy against a wild type primary splenocytes assay. Using these approaches, we hope to identify a small molecule with great efficacy and low toxicity for use as a molecular probe to further characterize AID's intricacies, or even as a therapeutic. A FRET based analysis of cytosine deamination, was developed to identify potential inhibitors of AID catalytic activity. This screen has two signal output, Read 1 evaluates the AID inhibition response. The second readout (Read 2) evaluates UDG response and is uses as a counterscreen to exclude false positive inhibitors. Inhibition in AID and inactivity in the UDG signal is the desired outcome for this assay.
PROTOCOL TABLE SEQUENCE No. (e.g., 1, 2, 3, etc.); […] (e.g., Cells, Incubation, Reagent, etc.); VALUE; DESCRIPTION 1a; Reagent; 3 uL; [4/3x] […] 250 nM DJC20 / 250 nM DJC23 [Substrate] 5; Time; 4 hr; incubation at room temperature 6; Reagent; 4 uL; [2x] 250 mM NaOH 7; Time; 15 sec; centrifuge at 1000 rpm 8; Time; 30 min; incubation at room temperature 9a; Detection; fluorescence (Read 1: AID); EnVision (PerkinElmer) plate reader, 540 excitation and 590 emission filters 9b; Detection; fluorescence (Read 2: UDG); EnVision (PerkinElmer) plate reader, 560 excitation and 665 emission filters NOTES (numbers refer to sequence above) 1a; Reagents were dispensed in a medium-binding black solid-bottom Greiner plates (789176F) using a BioRptr liquid dispenser. Dispense 3 uL of [4/3x] 1 uM AID (provided by Kohli lab) and [4/3x] 2 U/mL UDG (NEB M0280L) into columns 1, 2, 5 to 48. 1b; Dispense 3 uL of [4/3x] 2 U/mL UDG into column 3. 1c; Dispense 3 uL of [4/3x] 1 uM AID into column 4. 2a; Compound ([…] [uM] (0.64; 3.2; 16; 80; 400; 2,000; 10,000; 20,000) double pin-transferred (Dip Factor = 2) using the Kalypsys (Wako USA) pintool equipped with a 1536 pinhead for a final concentration range of 7.32 nM - 114 uM. 2b; 10 mM Aurintricarboxylic Acid (Sigma A1895) (ATA, 8-point, n = 2, 1:2.5 dilution in column 2) double pin-transferred (Dip Factor = 2) using the Kalypsys (Wako USA) pintool equipped with a 1536 pinhead for a [final] range of 186 nM - 114 uM. 3; Room temperature incubation. 4; Dispense 1 uL of substrate mixture from the Kohli lab [4x] […] DJC20 and [4x] 250 nM DJC23 into columns 1 to 48 . 5; Room temperature incubation. 6; Dispense 4 uL of substrate mixture [2x] 250 mM NaOH into columns 1 to 48. 7; Centrifugation step to remove bubbles. 8; Room temperature incubation 9a; Fluorescence signal (column label AID) was read using the EnVision plate reader. Excitation filter = 540(8) nm, barcode = 311; Emission filter = 590(20) nm, barcode = 217; Mirror = D555, barcode = 405. […]
On the % scale 0 is the no-effect control and ±100 the full control effect.

Chain of Single-stranded DNA cytosine deaminase (Homo sapiens) (Q9GZX7 whole entry, looked up): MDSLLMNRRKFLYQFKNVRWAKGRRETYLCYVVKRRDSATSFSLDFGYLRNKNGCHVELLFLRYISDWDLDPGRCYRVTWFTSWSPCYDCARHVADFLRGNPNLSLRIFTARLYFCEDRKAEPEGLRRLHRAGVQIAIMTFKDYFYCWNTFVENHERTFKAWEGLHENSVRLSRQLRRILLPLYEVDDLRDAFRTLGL

| Structure (SMILES) | activity change, negative = inhibition |
| --- | --- |
| CCn1nc(C(=O)O)c(=O)c2cc3c(cc21)OCO3 | 10.4% (inactive) |
| CCCCNC(=O)NS(=O)(=O)c1ccc(C)cc1 | 15.6% (inactive) |
| CC(=O)Oc1cc(C(C)C)c(OCCN(C)C)cc1C | 24.3% (inactive) |
| CCCOc1ccccc1-c1nc2n[nH]nc2c(=O)[nH]1 | 12.6% (inactive) |
| Cc1nc2sccn2c(=O)c1CCN1CCC(=C(c2ccc(F)cc2)c2ccc(F)cc2)CC1 | -6.35% (inactive) |
| CCN1CCC[C@H]1CNC(=O)c1c(O)c(Cl)cc(Cl)c1OC | 24.2% (inactive) |
| NC(=O)N1c2ccccc2C=Cc2ccccc21 | 14.7% (inactive) |
| FC(F)(F)c1ccccc1-n1ccnc1 | 1.21% (inactive) |
| COc1cc2c(cc1OC)-c1cc(=Nc3c(C)cc(C)cc3C)n(C)c(=O)n1CC2 | 4.43% (inactive) |
| CCCCNc1c(C(=O)OCC)c(C)nc2c1cnn2CC | 3.8% (inactive) |
| CC(C)(Oc1ccc(CCNC(=O)c2ccc(Cl)cc2)cc1)C(=O)O | 23.1% (inactive) |
| CC(C)COCC(CN(Cc1ccccc1)c1ccccc1)N1CCCC1 (stereo not given) | 44.2% (inactive) |
| Cc1nc2ccccn2c(=O)c1CCN1CCC(C(=O)c2ccc(F)cc2)CC1 | 35.9% (inactive) |
| c1cnc(N2CCN(Cc3ccc4c(c3)OCO4)CC2)nc1 | 17.2% (inactive) |
| CN(C)C(=O)Oc1cccc([N+](C)(C)C)c1 | 17.8% (inactive) |
| CN(C)CC[C@@H](c1ccc(Br)cc1)c1ccccn1 | 1.41% (inactive) |
| CCCCCN(CCCCC)C(=O)C(CCC(=O)O)NC(=O)c1ccc(Cl)c(Cl)c1 (stereo not given) | 6.77% (inactive) |
| CCCC(C(=O)OCCN(CC)CC)(c1ccccc1)c1ccccc1 | 9.62% (inactive) |
| C[C@]12CCC(=O)C=C1CC[C@@H]1[C@@H]2CC[C@@]2(C)[C@H]1CC[C@]2(O)C(=O)CO | 7.72% (inactive) |
| C[C@]12CC[C@@H]3c4ccc(O)cc4C[C@@H](CCCCCCCCCS(=O)CCCC(F)(F)C(F)(F)F)[C@H]3[C@@H]1CC[C@@H]2O (stereo not given in full) | 13.3% (inactive) |

| Structure (SMILES) | activity change, negative = inhibition |
| --- | --- |
| CCOC(=O)C1=C(C)NC(C)=C(C(=O)OC)C1c1cccc([N+](=O)[O-])c1 (stereo not given) | -2.18% (inactive) |
| CC[N+](C)(C)c1cccc(O)c1 | 2.83% (inactive) |
| OC(CCN1CCCCC1)(c1ccccc1)C1CCCCC1 (stereo not given) | 14.1% (inactive) |
| CC(C)NCC(O)c1cc(O)cc(O)c1 (stereo not given) | 91.2% (inactive) |
| OCCN1CCN(CC/C=C2/c3ccccc3Sc3ccc(C(F)(F)F)cc32)CC1 | 9.85% (inactive) |
| N[C@@H](COP(=O)(O)O)C(=O)O | 16.8% (inactive) |
| O=C1NCN(c2ccccc2)C12CCN(CCCC(c1ccc(F)cc1)c1ccc(F)cc1)CC2 | -16.5% (inactive) |
| CN/C(=C\[N+](=O)[O-])NCCSCc1ccc(CN(C)C)o1 | 273% (inactive) |
| Nc1c2c(nc3ccccc13)CCCC2O (stereo not given) | 35.3% (inactive) |
| CC(C)NNC(=O)c1ccncc1 | 16% (inactive) |
| CCn1ccnc1CC1COc2ccccc2O1 (stereo not given) | 10.3% (inactive) |
| Cc1ccc(Cl)c(Nc2ccccc2C(=O)O)c1Cl | -0.632% (inactive) |
| CC1=NS(=O)(=O)c2cc(Cl)ccc2N1 | 19.6% (inactive) |
| Cc1ccc(=O)n(-c2ccccc2)c1 | 20.5% (inactive) |
| CCCN(CCC)CCc1cccc2c1CC(=O)N2 | 26.7% (inactive) |
| NC(Cc1ccc(Cl)cc1)C(=O)O (stereo not given) | 20.8% (inactive) |
| Fc1ccc(C(c2ccc(F)cc2)N2CCN(C/C=C/c3ccccc3)CC2)cc1 | 2.1% (inactive) |
| Cc1nc2c([nH]1)c(=O)n(C)c(=O)n2Cc1ccco1 | 17.2% (inactive) |
| CCN(CC)CCCN(c1ccccc1)C1Cc2ccccc2C1 | 40.3% (inactive) |
| CN(C)CCOC(=O)COc1ccc(Cl)cc1 | 25.1% (inactive) |

Source: PubChem BioAssay (NCATS)
